Compound activity: PubChem BioAssay, several laboratories
Hits are enriched below; roughly 1.7% of the tested compounds scored in any of these assays.
V-ATPase pHluor = regulators of yeast V-ATPase proton transport; AID 504577; response, % at 10 µM; 0.37% of 350,000 active; S. cerevisiae, pHLuorin cytosolic pH fluorescence; in the data active = response mostly above about 7.3%, no sharp cut-off; inactive = mostly below about 5.4%; note: actives read high
beta cell repl = induces beta-cell replication in MIN6 cells; 0.29% of 330,000 active; MIN6 cells proliferation, ATPlite luminescence, 48 h; cells starved in 0.2% serum; 100% = growth in 10% serum; AID 2380; proliferation, % at 10 µM;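 active = compounds whose signal lies at least 3.5 SD above the mean of all wells on their plate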;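 note: 0% = DMSO-treated cells in low-serum medium and 100% = 10% serum control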
HTR5A inv ag = HTR5A inverse agonism, opioid heterodimer counter-screen. P47898. HTR5A cell line, luminescence. inhibition, % at 9.3 µM. 0.083% of 340,000 active. AID 504634; in the data active = inhibition mostly above about 23%, no sharp cut-off; inactive = mostly below about 18%;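 note: 0% = cells with DMSO and 100% = no-cell wells with DMSO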
OPRM1-OPRD1 inv = inverse agonist of human OPRM1-OPRD1 heterodimerization. cell-based MOR-DOR heterodimer luminescence, inverse agonism. inhibition, % at 9.3 µM. 0.21% of 340,000 active; in the data active = inhibition above about 22%, passing the limit was not always enough;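 note: 0% = cells with DMSO and 100% = wells without cells with DMSO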
Target sequence (P35372 whole entry, looked up): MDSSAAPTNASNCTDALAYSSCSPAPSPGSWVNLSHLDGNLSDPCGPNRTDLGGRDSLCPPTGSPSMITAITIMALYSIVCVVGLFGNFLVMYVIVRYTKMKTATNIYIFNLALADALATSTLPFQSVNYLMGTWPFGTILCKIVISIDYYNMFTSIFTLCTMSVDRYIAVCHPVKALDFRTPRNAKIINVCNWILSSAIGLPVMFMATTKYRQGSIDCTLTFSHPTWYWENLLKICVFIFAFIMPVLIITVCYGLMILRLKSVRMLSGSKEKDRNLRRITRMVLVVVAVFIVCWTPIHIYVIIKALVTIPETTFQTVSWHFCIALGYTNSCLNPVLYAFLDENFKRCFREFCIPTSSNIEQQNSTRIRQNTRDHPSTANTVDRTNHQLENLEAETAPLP
Target sequence (P41143 whole entry, looked up): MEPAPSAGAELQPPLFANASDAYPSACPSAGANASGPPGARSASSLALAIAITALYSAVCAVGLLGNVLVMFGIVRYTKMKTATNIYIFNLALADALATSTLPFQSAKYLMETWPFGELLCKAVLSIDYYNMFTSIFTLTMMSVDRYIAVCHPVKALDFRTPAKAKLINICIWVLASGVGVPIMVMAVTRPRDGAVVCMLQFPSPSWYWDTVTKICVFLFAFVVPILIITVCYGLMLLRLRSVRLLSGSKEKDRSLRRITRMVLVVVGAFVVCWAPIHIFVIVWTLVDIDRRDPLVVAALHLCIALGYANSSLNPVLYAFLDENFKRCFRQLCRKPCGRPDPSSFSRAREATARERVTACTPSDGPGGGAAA
HTR5A ag ctr = counter-screen for OPRM1-OPRD1 agonists: human HTR5A agonism; P47898; HTR5A agonist assay, luminescence, cell-based; activation, % at 9.3 µM; 0.61% of 340,000 active; in the data active = activation mostly above about 9.5%, no sharp cut-off; inactive = mostly below about 7.6%;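 note: 0% = cells with vehicle only and 100% = reference agonist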
MOR-DOR ag = agonists of human mu-delta opioid receptor heterodimerization. AID 504326. cells, OPRM1-OPRD1 heterodimerization, luminescence. 0.3% of 340,000 active. P35372+P41143. activation, % at 9.3 µM; in the data active = activation above about 18%;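 note: 0% = vehicle-treated cells and 100% = reference agonist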
VATPase regulator = modulates yeast V-ATPase proton transport | shares compounds with V-ATPase pHluor | S. cerevisiae pHLuorin cytosolic pH | response, % at 10 µM | 2% of 980 active; in the data active = response above about 24%;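 note: plate controls were vehicle wells for no effect and positive control wells for full effect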
Active calls of the source: *; · = no result shown.

SMILES	V-ATPase pHluor	beta cell repl	HTR5A inv ag	OPRM1-OPRD1 inv	HTR5A ag ctr	MOR-DOR ag	VATPase regulator
COc1ccc(N(CC(=O)Nc2cccc3ccccc23)S(C)(=O)=O)cc1	8.5*	-1	9	5	-2	-1	-1
O=C1Nc2ccc(Br)cc2C1=Nc1ccc(-c2nnc3n2CCCCC3)cc1	·	-4	·	·	·	·	·
Cc1cccc(CNC(=O)C2CCC(=O)N(C3CC3)C2)c1 (stereo not drawn)	5	-3	6	17	-1	-5	·
CC(OC(=O)CCc1nc2ccccc2c(=O)[nH]1)C(=O)c1ccc(C(C)(C)C)cc1 (stereo not drawn)	-2	-6	-12	-10	4	2	·
COc1ccc(N2C(=NC(=O)C3CCCCC3)SC3CS(=O)(=O)CC32)cc1 (stereo not drawn)	8.0*	1	16	-15	3	3	1
COc1ccccc1NC(=S)N1CCN(C/C=C/c2ccccc2)CC1	0	-3	0	5	5	-1	·
COc1ccc(NC(=S)N2CCN(C/C=C/c3ccccc3)CC2)c(OC)c1	12*	-3	-13	0	3	0	-1
COc1ccc(S(=O)(=O)N(C)C)cc1NCC(=O)Nc1cccc(C#N)c1	0	3	-15	9	2	-2	·
Cn1c(=O)[nH]c(NC2CCCCC2)c(N=O)c1=O	5	0	-12	-1	3	0	·
C[C@@H]1CN([C@@H](C)CO)S(=O)(=O)c2ccc(/C=C/c3ccccc3)cc2O[C@@H]1CN(C)Cc1ccc(C(=O)O)cc1	4	·	·	·	·	·	·
COc1cccc(N2C(=NC(=O)C3CCCCC3)SC3CS(=O)(=O)CC32)c1 (stereo not drawn)	4	-3	3	5	-2	-1	·
COc1ccccc1C(=O)NCCC(=O)NCCC12CC3CC(CC(C3)C1)C2	11*	1	22	6	-1	-1	-6
CCOC(=O)c1c(N)sc(C(=O)N(C)C)c1C	15*	-1	9	-5	-2	1	-1
CCOC(=O)C1=C(C)NC(C)=C(C(=O)OCC)C1C(=O)OCC(=O)N1CCc2ccccc2C1	12*	4	5	2	-1	0	-2
Cc1c(NC(=O)c2cccc(NC(=O)COc3ccccc3C#N)c2)c(=O)n(-c2ccccc2)n1C	15*	-6	13	-25	1	4	0
COc1cc2c(cc1OC)CN(Cc1cc(OC)c(O)c(OC)c1)CC2	1	1	20	11	-2	-2	·
Cc1nnc(SCc2nc3ccccc3s2)n1-c1ccccc1	8.3*	-3	3	5	0	-1	2
CCS(=O)(=O)N(CC(=O)Nc1cccc2ccccc12)c1ccc(OC)cc1	-3	0	9	-2	1	0	·
COc1ccc(CNC(=O)COC(=O)/C=C/c2ccc(Cl)cc2)cc1	-1	0	10	11	-3	-2	·
CSc1ccccc1C(=O)OCC(=O)Nc1c(C)n(C)n(-c2ccccc2)c1=O	-1	·	·	·	·	·	·
O=C(O)c1ccc(NC2(C(=O)O)CCCC2)cc1	-4	·	16	2	-4	0	·
Cc1ccc(C)c(N(CC(=O)NC2CCCC2)S(=O)(=O)c2ccccc2)c1	-1	-3	-8	2	2	0	·
CC1CC(C)(C)NC(=S)N1CC(=O)NCc1ccc(F)cc1 (stereo not drawn)	8.5*	0	0	1	-1	0	3
COc1cccc(C2C(C(=O)c3cc4ccccc4o3)=C(O)C(=O)N2CCN(C)C)c1OC (stereo not drawn)	13*	1	-15	-8	-1	2	1
O=C(CSc1nnc(-c2ccccc2)o1)NC1CC1	0	0	9	22	4	-5	-1
SMILES	V-ATPase pHluor	beta cell repl	HTR5A inv ag	OPRM1-OPRD1 inv	HTR5A ag ctr	MOR-DOR ag	VATPase regulator
C=C(C)CSc1nnc(-c2ccc(OC)c(OC)c2)n1N	8.7*	0	-12	6	5	-1	1
Cc1ccc(C)c(SCC(=O)NC2CCS(=O)(=O)C2)c1 (stereo not drawn)	12*	0	16	12	-2	-2	-4
CC(C)c1nn2c(=O)cc(COc3cccc(NC(=O)c4ccco4)c3)nc2s1	-1	-4	16	11	2	-2	·
O=C1OCCC1Sc1nnc(-c2ccccc2)o1 (stereo not drawn)	-1	3	-4	4	-3	-1	-3
O=C(N[C@@H](Cc1ccccc1)C(=O)NCCc1c[nH]c2ccccc12)c1ccco1	13*	1	-15	-27	5	3	-1
COc1cccc(C2C(C(=O)c3ccco3)=C(O)C(=O)N2CCN(C)C)c1OC (stereo not drawn)	1	-1	-13	8	3	-2	·
Cc1sc(NC(=O)Cc2ccc3c(c2)OCO3)nc1-c1ccc2c(c1)CCN2C(=O)c1ccc(F)cc1	11*	-1	-6	-6	5	1	-1
O=C(CSc1nnc(CNC(=O)c2ccc(F)cc2)o1)NCc1ccc2c(c1)OCO2	0	2	25	20	-10	-4	·
NC(=S)N/N=C/c1ccc(Br)o1	-2	3	22	11	-2	-2	·
O=C(CSc1nnc(-c2ccccc2)o1)NC1CCS(=O)(=O)C1 (stereo not drawn)	3	0	11	3	1	0	3
COc1cccc(N2C(=O)c3ccncc3C2=O)c1	12*	-2	12	4	4	-1	-1
Cn1c(=O)oc2cc(S(=O)(=O)Nc3ccc(F)cc3)ccc21	7.4*	-2	-10	14	3	-2	1
COc1ccc(CNC(=O)CN2CCN(c3ccc(F)cc3)CC2)cc1	1	-2	-10	-6	3	1	·
O=C(NCc1ccco1)C(=O)NCC(c1ccco1)N1CCOCC1 (stereo not drawn)	19*	-4	-3	-1	-4	0	-4
CSc1ccccc1NC(=O)N1CCCC(C(=O)c2ccc3c(c2)OCO3)C1 (stereo not drawn)	1	0	1	9	1	-2	·
Cc1nc(C(=O)Nc2ccc(Cl)cc2)sc1C1(C)CC(c2cccc([N+](=O)[O-])c2)=NO1 (stereo not drawn)	10.0*	-3	1	-1	4	0	-4
Cc1nc(C(=O)NC2CCCCC2)sc1C1(C)CC(c2cccc([N+](=O)[O-])c2)=NO1 (stereo not drawn)	-2	-5	-53	9	18	-2	·
O=[N+]([O-])c1cccc2nc3ccccc3c(NCCCn3ccnc3[N+](=O)[O-])c12	-5	·	6	10	-2	-2	·
COc1cc(C(=O)NCc2nnc(SCC(=O)N3CCOCC3)o2)cc(OC)c1OC	16*	-1	32	2	0	0	0
